Results from the supplement of paper PMC7411054.
Counter-ions that a name gives are not always drawn.

Tests used:
Details in all cases: treatment time: 24 h
A549-ACTB-RAB5A [1] = assay: lowest phenotypically active concentration; higher = less potent
Summary of the method: (§1)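 Phenotypic activity depended on meeting both a deviation and a reproducibility criterion. The fifteen gene-edited A549, HepG2 and WPMY1 reporter lines were treated at 0.3, 1, 3 or 9 µM for 24 h, four wells each, then imaged live with features normalised to solvent control wells. Deviation required ≥3 of 4 wells past the 95th percentile of control Euclidean distances, and reproducibility a median replicate Pearson correlation above the 95th percentile of non-replicates.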

A549-GM130-SQSTM1 [2] = assay: as above
Summary of the method: as §1

A549-TUBA1B-RELA [3] = assay: as above
Summary of the method: as §1

A549-ACTB-RAB5A [4] = assay: phenotypically active (imaging signature differs from DMSO and reproducible) at any of 0.3-9 uM (binary (1 = active, 0 = inactive)); higher = active
Summary of the method: as §1

A549-CANX-COX4 = assay: as above
Summary of the method: as §1

A549-GM130-SQSTM1 [5] = assay: as above
Summary of the method: as §1

A549-TP53BP1-CLTA = assay: as above
Summary of the method: as §1

A549-TUBA1B-RELA [6] = assay: as above
Summary of the method: as §1

HepG2-ACTB-RAB5A [7] = assay: as above
Summary of the method: as §1

HepG2-CANX-COX4 = assay: as above
Summary of the method: as §1

HepG2-GM130-SQSTM1 = assay: as above
Summary of the method: as §1

HepG2-TP53BP1-CLTA [8] = assay: as above
Summary of the method: as §1

HepG2-TUBA1B-RELA = assay: as above
Summary of the method: as §1

WPMY1-ACTB-RAB5A = assay: as above
Summary of the method: as §1

WPMY1-CANX-COX4 = assay: as above
Summary of the method: as §1

WPMY1-GM130-SQSTM1 = assay: as above
Summary of the method: as §1

WPMY1-TP53BP1-CLTA = assay: as above
Summary of the method: as §1

WPMY1-TUBA1B-RELA = assay: as above
Summary of the method: as §1

HepG2-ACTB-RAB5A [9] = assay: lowest phenotypically active concentration; higher = less potent
Summary of the method: as §1

HepG2-TP53BP1-CLTA [10] = assay: as above
Summary of the method: as §1

| Compound | lowest phenotypically active concentration (A549-ACTB-RAB5A [1]) | lowest phenotypically active concentration (A549-GM130-SQSTM1 [2]) | lowest phenotypically active concentration (A549-TUBA1B-RELA [3]) | phenotypically active (A549-ACTB-RAB5A [4]) | phenotypically active (A549-CANX-COX4) | phenotypically active (A549-GM130-SQSTM1 [5]) | phenotypically active (A549-TP53BP1-CLTA) | phenotypically active (A549-TUBA1B-RELA [6]) | phenotypically active (HepG2-ACTB-RAB5A [7]) | phenotypically active (HepG2-CANX-COX4) | phenotypically active (HepG2-GM130-SQSTM1) | phenotypically active (HepG2-TP53BP1-CLTA [8]) | phenotypically active (HepG2-TUBA1B-RELA) | phenotypically active (WPMY1-ACTB-RAB5A) | phenotypically active (WPMY1-CANX-COX4) | phenotypically active (WPMY1-GM130-SQSTM1) | phenotypically active (WPMY1-TP53BP1-CLTA) | phenotypically active (WPMY1-TUBA1B-RELA) | lowest phenotypically active concentration (HepG2-ACTB-RAB5A [9]) | lowest phenotypically active concentration (HepG2-TP53BP1-CLTA [10]) |
| --- | --- | --- | --- | --- | --- | --- | --- | --- | --- | --- | --- | --- | --- | --- | --- | --- | --- | --- | --- | --- |
| c1cc(-c2cc(C3CCNCC3)[nH]n2)ccn1 | 9 µM | 3 µM | 9 µM | 1 (active) | 1 (active) | 1 (active) | 0 (inactive) | 1 (active) | 0 (inactive) | 1 (active) | 0 (inactive) | 0 (inactive) | 0 (inactive) | 1 (active) | 1 (active) | 0 (inactive) | 0 (inactive) | 0 (inactive) |  |  |
| CN1CCc2cccc3c2[C@H]1Cc1ccc(O)c(O)c1-3 [r(-)-apomorphine] | 9 µM | 9 µM | 9 µM | 1 (active) | 1 (active) | 1 (active) | 1 (active) | 1 (active) | 0 (inactive) | 0 (inactive) | 0 (inactive) | 0 (inactive) | 0 (inactive) | 1 (active) | 1 (active) | 1 (active) | 0 (inactive) | 1 (active) |  |  |
| O=S(=O)(c1cccc2c(O)nccc12)N1CCCNCC1 [HA 1100 hydrochloride] | 3 µM |  | 9 µM | 1 (active) | 1 (active) | 0 (inactive) | 1 (active) | 1 (active) | 1 (active) | 1 (active) | 1 (active) | 1 (active) | 0 (inactive) | 1 (active) | 1 (active) | 1 (active) | 1 (active) | 1 (active) | 9 µM | 1 µM |
| O=C(Nc1ccccc1)c1cc([N+](=O)[O-])ccc1Cl | 9 µM | 9 µM | 3 µM | 1 (active) | 1 (active) | 1 (active) | 0 (inactive) | 1 (active) | 1 (active) | 0 (inactive) | 0 (inactive) | 0 (inactive) | 0 (inactive) | 0 (inactive) | 1 (active) | 0 (inactive) | 0 (inactive) | 0 (inactive) | 9 µM |  |
| N#C/C(=C/c1ccc(O)c(O)c1)C(=O)NCCCCc1ccccc1 | 9 µM | 9 µM | 9 µM | 1 (active) | 1 (active) | 1 (active) | 0 (inactive) | 1 (active) | 1 (active) | 1 (active) | 1 (active) | 1 (active) | 0 (inactive) | 1 (active) | 1 (active) | 1 (active) | 1 (active) | 1 (active) | 9 µM | 9 µM |
| Cc1cccc(C)c1OCC(=O)N[C@@H](Cc1ccccc1)[C@@H](O)C[C@H](Cc1ccccc1)NC(=O)[C@H](C(C)C)N1CCCNC1=O [lopinavir] | 9 µM |  |  | 1 (active) | 1 (active) | 0 (inactive) | 0 (inactive) | 0 (inactive) | 1 (active) | 0 (inactive) | 0 (inactive) | 0 (inactive) | 1 (active) | 0 (inactive) | 1 (active) | 0 (inactive) | 0 (inactive) | 0 (inactive) | 9 µM |  |
| C=C1C(=O)O[C@@H]2C=C(C)CCC=C(C)CC[C@@H]12 [Costunolide] | 9 µM |  |  | 1 (active) | 1 (active) | 0 (inactive) | 0 (inactive) | 0 (inactive) | 1 (active) | 1 (active) | 1 (active) | 1 (active) | 0 (inactive) | 1 (active) | 0 (inactive) | 1 (active) | 1 (active) | 1 (active) | 9 µM | 9 µM |
| COc1cc2c(cc1NS(=O)(=O)c1ccc(Br)cc1C)n(C)c(=O)n2C | 3 µM |  |  | 1 (active) | 1 (active) | 0 (inactive) | 1 (active) | 0 (inactive) | 1 (active) | 1 (active) | 1 (active) | 0 (inactive) | 1 (active) | 0 (inactive) | 0 (inactive) | 0 (inactive) | 0 (inactive) | 0 (inactive) | 9 µM |  |
| CC(C)C(=O)SCCCCCCC(=O)Nc1nc(-c2ccccc2)cs1 | 1 µM |  | 9 µM | 1 (active) | 1 (active) | 0 (inactive) | 0 (inactive) | 1 (active) | 0 (inactive) | 1 (active) | 0 (inactive) | 0 (inactive) | 0 (inactive) | 1 (active) | 1 (active) | 1 (active) | 1 (active) | 1 (active) |  |  |
| Nc1nccc(-c2ccc3noc(-c4ccc(Cl)cc4)c3c2)n1 [PIM-1 Inhibitor 2] | 3 µM | 3 µM |  | 1 (active) | 1 (active) | 1 (active) | 1 (active) | 0 (inactive) | 0 (inactive) | 0 (inactive) | 0 (inactive) | 1 (active) | 0 (inactive) | 1 (active) | 1 (active) | 1 (active) | 1 (active) | 1 (active) |  | 9 µM |
| CC1(C)O[C@@H]2C[C@H]3[C@@H]4C[C@H](F)C5=CC(=O)C=C[C@]5(C)[C@@]4(F)[C@@H](O)C[C@]3(C)[C@]2(C(=O)CO)O1 [fluocinolone acetonide] | ≤ 0.3 µM | ≤ 0.3 µM | ≤ 0.3 µM | 1 (active) | 1 (active) | 1 (active) | 1 (active) | 1 (active) | 0 (inactive) | 0 (inactive) | 0 (inactive) | 0 (inactive) | 0 (inactive) | 1 (active) | 0 (inactive) | 0 (inactive) | 0 (inactive) | 0 (inactive) |  |  |
| Cc1nnc(-c2ccc3occ(-c4ccc(S(C)=O)cc4)c3c2)o1 (configuration not stated) | 9 µM | 9 µM |  | 1 (active) | 1 (active) | 1 (active) | 1 (active) | 0 (inactive) | 1 (active) | 1 (active) | 1 (active) | 0 (inactive) | 1 (active) | 1 (active) | 1 (active) | 1 (active) | 1 (active) | 0 (inactive) | 9 µM |  |
| CC(C)n1c(/C=C/[C@@H](O)C[C@@H](O)CC(=O)O)c(-c2ccc(F)cc2)c2ccccc21 [fluvastatin] | 1 µM | 9 µM |  | 1 (active) | 1 (active) | 1 (active) | 1 (active) | 0 (inactive) | 1 (active) | 1 (active) | 1 (active) | 1 (active) | 1 (active) | 1 (active) | 1 (active) | 1 (active) | 1 (active) | 1 (active) | 1 µM | 3 µM |
| CCCOc1ccc(CCc2nc3cc(-c4c(C)noc4C)ccc3n2CCN2CCOCC2)cc1 | 9 µM |  |  | 1 (active) | 1 (active) | 0 (inactive) | 0 (inactive) | 0 (inactive) | 1 (active) | 1 (active) | 0 (inactive) | 1 (active) | 0 (inactive) | 0 (inactive) | 0 (inactive) | 0 (inactive) | 0 (inactive) | 0 (inactive) | 9 µM | 9 µM |
| CN(C)CC(=O)Nc1ccc2[nH]c(=O)c3ccccc3c2c1 [PJ 34 hydrochloride] | 9 µM | 9 µM | 9 µM | 1 (active) | 1 (active) | 1 (active) | 0 (inactive) | 1 (active) | 1 (active) | 1 (active) | 1 (active) | 1 (active) | 1 (active) | 1 (active) | 1 (active) | 1 (active) | 0 (inactive) | 1 (active) | 9 µM | 9 µM |
| C=C1CC[C@@H]2[C@](C)(CO)[C@H](O)CC[C@@]2(C)[C@@H]1C/C=C1/C(=O)OC[C@H]1O [Andrographolide] | 9 µM | 3 µM | 9 µM | 1 (active) | 1 (active) | 1 (active) | 0 (inactive) | 1 (active) | 1 (active) | 1 (active) | 1 (active) | 1 (active) | 1 (active) | 0 (inactive) | 0 (inactive) | 1 (active) | 0 (inactive) | 1 (active) | 3 µM | 3 µM |
| C[C@@H](Nc1ncnc2[nH]c(-c3ccc(O)cc3)cc12)c1ccccc1 [PKI 166 hydrochloride] | 3 µM | 3 µM | 3 µM | 1 (active) | 1 (active) | 1 (active) | 1 (active) | 1 (active) | 0 (inactive) | 1 (active) | 0 (inactive) | 1 (active) | 1 (active) | 1 (active) | 1 (active) | 1 (active) | 1 (active) | 1 (active) |  | 9 µM |
| COc1ccc(-c2cnc(-c3cccc4c3-c3ccccc3C4=O)o2)cc1 | ≤ 0.3 µM | ≤ 0.3 µM | ≤ 0.3 µM | 1 (active) | 1 (active) | 1 (active) | 1 (active) | 1 (active) | 0 (inactive) | 0 (inactive) | 0 (inactive) | 0 (inactive) | 0 (inactive) | 1 (active) | 1 (active) | 1 (active) | 1 (active) | 1 (active) |  |  |
| Nc1ncnc2[nH]nc(Nc3ccc(F)cc3)c12 | 9 µM |  | 9 µM | 1 (active) | 1 (active) | 0 (inactive) | 0 (inactive) | 1 (active) | 1 (active) | 0 (inactive) | 1 (active) | 1 (active) | 1 (active) | 1 (active) | 1 (active) | 1 (active) | 1 (active) | 1 (active) | 9 µM | 9 µM |
| COc1cc(OC)c2cc(-c3ccncc3)cnc2c1 [DMPQ dihydrochloride] | 9 µM | 9 µM |  | 1 (active) | 0 (inactive) | 1 (active) | 1 (active) | 0 (inactive) | 0 (inactive) | 1 (active) | 0 (inactive) | 0 (inactive) | 0 (inactive) | 0 (inactive) | 1 (active) | 0 (inactive) | 1 (active) | 0 (inactive) |  |  |
| O=S(=O)(c1cccc2cnccc12)N1CCCNCC1 [fasudil] | 3 µM | 9 µM | 3 µM | 1 (active) | 0 (inactive) | 1 (active) | 1 (active) | 1 (active) | 1 (active) | 1 (active) | 1 (active) | 1 (active) | 1 (active) | 1 (active) | 1 (active) | 1 (active) | 0 (inactive) | 1 (active) | 9 µM | 3 µM |
